# In the supplement of paper PMC11732987, “Enantioselective OTUD7B fragment discovery through chemoproteomics screening and high-throughput optimisation” (Communications Chemistry, 2025):
# Unmarked numbers belong to inactive results.
# Molecular target: USP14 (UniProt P54578)
# Assay: log2 ratio of Biotin-Ahx-Ub-VS probe labelling (fragment/DMSO); higher = less target engagement (more negative = stronger competition), active = hit call of the paper (q ≤ 0.05, log2 ratio ≤ -1)
# Conditions: compound concentration: 200 uM; treatment time: 3 h
# Description: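 Competitive ABPP in HEK293T cell lysate. Lysates were treated with each chloroacetamide fragment at 200 µM for 3 h, then with Biotin-Ahx-Ub-VS (0.5 µM, 1 h), NeutrAvidin-enriched and analysed by diaPASEF LC-MS/MS. Protein LFQ was median-normalised; average log2 ratio is fragment/DMSO from an unpaired t-test (n=3 treated, n=44 DMSO). Hits: q ≤ 0.05, log2 ratio ≤ -1, unique peptides ≥ 2.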
# Sequence of USP14 (P54578 whole entry, the tested form may be a part): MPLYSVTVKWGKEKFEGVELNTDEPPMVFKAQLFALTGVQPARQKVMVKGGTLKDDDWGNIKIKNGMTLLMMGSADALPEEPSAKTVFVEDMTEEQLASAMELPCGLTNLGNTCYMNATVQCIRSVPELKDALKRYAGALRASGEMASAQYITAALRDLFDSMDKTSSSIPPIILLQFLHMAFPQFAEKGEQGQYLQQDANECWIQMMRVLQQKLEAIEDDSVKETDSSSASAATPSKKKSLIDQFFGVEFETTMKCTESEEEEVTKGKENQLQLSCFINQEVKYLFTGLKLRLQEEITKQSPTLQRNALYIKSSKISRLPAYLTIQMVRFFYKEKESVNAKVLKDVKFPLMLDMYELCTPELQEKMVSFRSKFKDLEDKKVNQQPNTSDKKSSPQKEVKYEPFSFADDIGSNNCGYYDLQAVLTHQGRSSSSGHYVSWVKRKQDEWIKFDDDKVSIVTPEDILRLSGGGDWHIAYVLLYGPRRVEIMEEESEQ
row,SMILES,log2 ratio of Biotin-Ahx-Ub-VS probe labelling
1,O=C(CCl)N1CCC(c2nc3ccccc3o2)CC1,-0.483
2,Cc1ccc(C)c(NC(=O)CCl)c1,-0.687
3,Cc1cccc(N(CCC#N)C(=O)CCl)c1C,0.0267
4,CC1Cc2ccccc2N1C(=O)CCl (stereo not given),-0.771
5,Cc1ncc2c(n1)CCN(C(=O)CCl)C2,-0.161
6,Cc1cccc(C)c1NC(=O)CCl,-0.289
7,O=C(CCl)N1CCC(C(O)c2ccc(F)cc2)CC1 (stereo not given),-0.0836
8,O=C(CCl)N(C1CCCC1)C1CCS(=O)(=O)C1 (stereo not given),-0.171
9,Cc1ccc2nnc(CNC(=O)CCl)n2c1,0.17
10,O=C(CCl)Nc1ccccc1C(F)(F)F,-0.46
11,CCN(Cc1ccc(C#N)cc1F)C(=O)CCl,-0.392
12,O=C(CCl)Nc1ccc(F)cc1Cl,-0.833
13,Cc1cccc(N2CCC(NC(=O)CCl)C2=O)c1 (stereo not given),-0.345
14,Cl.Cn1ncc2c1CC(NC(=O)CCl)CC2 (stereo not given),0.136
15,O=C(CCl)Nc1cccc(C(=O)N2CCSCC2)c1,-0.335
16,Cc1conc1C1CN(C(=O)CCl)C1,-1.12 (active)
17,O=C(CCl)Nc1cccc2ncccc12,0.338
18,O=C(CCl)N[C@H]1CC[C@@H](CO)CC1,-0.814
19,CC(O)CC1CCN(C(=O)CCl)CC1 (stereo not given),-0.442
20,Cc1cnc2[nH]cc(CCNC(=O)CCl)c2c1,-0.111

row,SMILES,log2 ratio of Biotin-Ahx-Ub-VS probe labelling
1,Cc1ccc(N(CCC#N)C(=O)CCl)cc1C,-0.623
2,O=C(CCl)N1CCc2ccccc2C(O)C1 (stereo not given),-0.255
3,CCC(NC(=O)CCl)c1ccc(Cl)cc1 (stereo not given),-0.332
4,Cl.Cn1c(CNC(=O)CCl)nc2cccnc21,-0.0826
5,Cc1ccc(CNC(=O)CCl)nc1C.Cl,-0.372
6,CCCn1nccc1NC(=O)CCl,-0.663
7,Cc1ccc(N(C(=O)CCl)C2C=CS(=O)(=O)C2)cc1 (stereo not given),-0.0859
8,CN(C)C(=O)c1ccc(NC(=O)CCl)cc1,-0.162
9,CNC(=O)C1CCN(C(=O)CCl)CC1,-0.146
10,O=C(CCl)N1CC2(CCOCC2)C1,-0.191
11,O=C(CCl)N1CCC(c2ccn[nH]2)C1 (stereo not given),-0.0963
12,Cc1ccc(-c2nnc(C)[nH]2)c(NC(=O)CCl)c1,-0.203
13,CC1CCc2onc(CNC(=O)CCl)c2C1 (stereo not given),0.328
14,Cl.O=C(CCl)NCc1cc2c(nc1O)CCCC2,-0.12
15,O=C(CCl)NCCc1ccc(F)cc1,-0.0749
16,O=C(CCl)NCC1(c2ccccc2)CC1,0.0125
17,O=C(O)C1Cc2ccccc2CN1C(=O)CCl (stereo not given),-0.621
18,O=C(CCl)N1CCC(=C(F)CO)C1,0.054
19,O=C(CCl)N1CCN(C(=O)N2CCCCC2)CC1,-1.06 (active)
20,CN(Cc1nc2ccccc2[nH]1)C(=O)CCl.Cl,0.0145
